± gives the standard deviation.
What follows are sequences tested on MILI (PIWIL2) piRISC loaded with L1MC piRNA (26 nt) (assay: pre-steady-state target cleavage rate (min^-1); guide: L1MC piRNA 5'p-UAACUAAAUACUAUGCAAGCUGUAGG; MIWI and MILI are mouse PIWI proteins and EfPiwi is from a freshwater sponge; tags in brackets are library labels; higher = faster piRNA-guided slicing of the target). Details: auxiliary factor: 500 nM mouse GTSF1.
Outline: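 For Cleave-'n-Seq, a transcribed, DNA-blocked target RNA library […] met 1 nM active affinity-purified piRISC with one synthetic guide at 33 °C for 0–8 or 0–960 min in HEPES–potassium acetate buffer, with or without 500 nM GTSF1 partner protein. Uncleaved targets were sequenced and normalised to depth and weakly complementary targets, with three trials pooled and k3 capped at 0.0001 min^-1. A burst-and-steady-state fit supplied the pre-steady-state cleavage rate.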
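Note: 1 nM active piRISC with 0.1 nM target library at 33 °C single turnover.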

Sequence	pre-steady-state target cleavage rate
UCCUGGAUGUGCUUGCAUAGUAUUUUGAAA	0.00858 ± 0.0064
UCCUGGAUGUCGAUGGAUAGUAUUUAGUAA	0.00684 ± 0.0036
UCCUGGAUGUCCUUGCAUACUAUUUACUUA	0.0119 ± 0.0046
UCCUGGUACAGCUAGCAUAGUAUUUACAAA	0.0365 ± 0.012
UCCUGGAUCAGCUUGCAUAGUAUUAUCAAA	0.0975 ± 0.021
UCCUGGAUCAGCUUGCAUAGUAUUUUCUUA	0.0452 ± 0.013
UCCUGGAUGUCCUUGCAUAGUAUUUACAUA	0.039 ± 0.013
UCCUGCUACAGCUUGCAUUCAAUUUAGUUA	0.00485 ± 0.0037
UCCUGGAUGUGCUUGCAUAGAAUUUAGUAA	0.00482 ± 0.0043
UCCUGGAUGUCGAACCAUAGUAGUUUAGUUA	< 0.0001
UCCUGGAUGUCGAUGCAAAGUAUUAAGUUA	0.00433 ± 0.0038
UCCUCCUACAGCUUGCAAUGUAUUUAGUAA	0.0921 ± 0.012
UCCUGGUACAGCUUGGAUAGUAUUUAGUAA	0.202 ± 0.041
UCCUGGUACAGCAUGCAUAGUAUUUACAAA	0.127 ± 0.033
UCCUGGAUGAGCUACCAUAGUAUUUAGAAA	0.00557 ± 0.0043
UCCUGGAACAGCUUGCAUAGUUUUAGUUA	0.0123 ± 0.0053
UCCUGGAUCAGCUUGGAUAGUAUUUACUUA	0.107 ± 0.026
UCCUGGAAGUGCUUGCAUAGUAUUUAGUAA	0.136 ± 0.022

Sequence	pre-steady-state target cleavage rate
UCCUGGAACACCUUGCAUAGUUUUUAGUUA	0.0237 ± 0.0067
UCCUGGAUGUCGAUGCAUAGUAUUUAGAUUA	0.0599 ± 0.016
UCCUGGUACAGCUUGCUUAGAAUUUAGUUA	0.181 ± 0.059
UCCUGGAUCACGUUGCAUAGUAUUUUCAAA	0.0743 ± 0.025
UCCUGGAUCAGCUUGCAUAGUAUUAACAAA	0.0885 ± 0.022
UCCUCCUACAGCUUGCAUAGUUAUUUCAAA	0.0507 ± 0.016
UCCUGGAUGUCCUUCCAUAGUAUUUAGUUA	0.0223 ± 0.008
UCCUGGUAGUCCUUGCAUAGUAUUUUCAAA	0.0125 ± 0.0059
UCCUGCUACAGCAUGCAUAGUAUUUACAAA	0.146 ± 0.043
UCCUGGAACAGCUUGCAUAGUAUUUACUAA	0.0459 ± 0.013
UCCUGGAUGUCGAAGCAUAUUAUUUAGUUA	0.00703 ± 0.0037
UCCUGGAACAGCAUGCAUAGUAUUUAGAAA	0.196 ± 0.025
UCCUGGAUGAGCUUGGUAAGUAUUUAGUAA	0.00762 ± 0.0042
UCCUGGAACAGCUUGCAUUCUAUUUAGUUA	0.0609 ± 0.014
UCCUGGAUCAGCUUGCAUAGUAUUGAGUUA	0.227 ± 0.039
UCCUGGAUCACCUUGCAUAGUAUAUAGUUA	0.227 ± 0.041
UCCUGGAUGUCGUUGGAUAGUAUUUAGUUA	0.0108 ± 0.0042
UCCUGGAUGUCGAUGCAGAGUAUUUAGUUA	0.00473 ± 0.0028

Same assay, conditions: auxiliary factor: none (no GTSF1)

Sequence	pre-steady-state target cleavage rate
UCCUGGAUGUCGAACGUAAGUAAUUUGUUA	< 0.0001
UCCUGGAUGUCGAACGUUAGUAAUUUGUUA	< 0.0001
UCCUGGAUGUCGAACGUAUCUAUUCUAGUUA	< 0.0001
UCCUGGAUGUCGAACCAUCAGUAUUUAGUUA	< 0.0001

— the supplement of paper PMC10338343
